The values that follow come from PubChem BioAssay (NCATS).

Inconclusive results are not listed. Activity calls are given as the source filed them. Unless noted, calls follow the shape of the dose curve; as a rule, active = well fitted curve in the direction sought with a large enough effect; inconclusive = small, poorly fitted or top-dose-only effect, or another doubt; inactive = no such curve, though single readings can be large; an effect the other way counts as inactive or inconclusive.

The target of assay [1] is Phenylethanolamine N-methyltransferase (Homo sapiens) (UniProt P11086). The experiment in a line: Confirmatory Screen for Target Class Profiling of Small Molecule Inhibitors of Methyltransferases (AID 1745852). As to conditions: MTase-Glo luminescence, SAH detection, recombinant enzyme, stronger effect = lower value; measured here: PNMT max response unless noted.
Phenylethanolamine N-methyltransferase (Homo sapiens), sequence (P11086 whole entry, looked up): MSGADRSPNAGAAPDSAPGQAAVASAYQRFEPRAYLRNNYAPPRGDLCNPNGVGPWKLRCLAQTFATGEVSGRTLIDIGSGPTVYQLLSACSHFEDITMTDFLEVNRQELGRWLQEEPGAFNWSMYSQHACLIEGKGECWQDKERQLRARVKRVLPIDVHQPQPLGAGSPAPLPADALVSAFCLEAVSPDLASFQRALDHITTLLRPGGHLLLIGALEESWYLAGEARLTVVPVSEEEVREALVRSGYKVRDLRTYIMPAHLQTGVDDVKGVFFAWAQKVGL
Assay [2] is described as follows: NCATS anti-infectives library activity on HEK293 viability as a counter-qHTS vs the C. elegans viability qHTS (AID 1745854).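 Also: HEK293 cells exposed to compounds for 24 hr before the viability read; % is scaled to controls: 0 for no effect and ±100 for the full control effect.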 An outline of the steps:
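Compound titrations (final up to 41.7 uM) were incubated with HEK293 cells for 24 hr at 37C under 5% CO2. Viable cells were quantified with CellTiter-Glo after 10 min at ambient temperature.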

The target in assay [3] is Glutathione peroxidase 1 (Homo sapiens) (UniProt P07203). The experiment in a line: Primary qHTS Assay for Inhibitors of Recombinant Selenoprotein Glutathione Peroxidase 1 (GPX1) (AID 1845191). Also: nearly all actives have a fitted effect of over 65% in size. An outline of the steps: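 NADPH consumption tracked by fluorescence at 340/450 nm between t=0 and t=15 min, room temperature. Final mix: 10 nM GPX1, 100 nM glutathione reductase, 1 mM GSH, 0.5 mM NADPH, 0.5 mM cumene hydroperoxide, 0.01% BSA; 30 min compound–enzyme preincubation.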
Glutathione peroxidase 1 (Homo sapiens), sequence (P07203 whole entry, looked up): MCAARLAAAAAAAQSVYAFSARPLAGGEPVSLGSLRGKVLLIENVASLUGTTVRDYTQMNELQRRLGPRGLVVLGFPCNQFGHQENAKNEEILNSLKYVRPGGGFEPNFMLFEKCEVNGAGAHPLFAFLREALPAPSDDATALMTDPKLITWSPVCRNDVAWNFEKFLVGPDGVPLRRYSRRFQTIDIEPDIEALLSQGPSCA

For assay [4], the target named is Phospholipid hydroperoxide glutathione peroxidase GPX4 (Homo sapiens) (UniProt P36969). The experiment in a line: Primary qHTS Assay for Inhibitors of Recombinant Selenoprotein Glutathione Peroxidase 4 (GPX4) (AID 1845192). Also: nearly all actives have a fitted effect of over 65% in size. An outline of the steps: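 NADPH consumption followed by fluorescence at 340/450 nm, t=0 and after 15 min at room temperature. Reaction started with cumene hydroperoxide (0.5 mM final) after 30 min compound–GPX4 preincubation; final 200 nM GPX4, 100 nM GR, 1 mM GSH, 0.5 mM NADPH.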
Phospholipid hydroperoxide glutathione peroxidase GPX4 (Homo sapiens), sequence (P36969 whole entry, looked up): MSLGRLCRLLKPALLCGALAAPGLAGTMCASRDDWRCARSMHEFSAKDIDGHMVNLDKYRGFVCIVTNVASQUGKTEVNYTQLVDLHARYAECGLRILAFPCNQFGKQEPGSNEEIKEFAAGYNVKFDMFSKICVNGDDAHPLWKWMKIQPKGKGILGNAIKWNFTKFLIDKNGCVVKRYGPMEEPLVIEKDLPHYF

The nature of assay [5]: Primary fluorescence-based thiol-reactive (MSTI) qHTS assay for identification of artifact compounds. (AID 1845221). Also: series mostly up to about 54 µM; nearly all actives have a fitted effect of over 65% in size. In outline: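 Compounds were incubated 1 h at room temperature in the dark with the MSTI probe (4 uM) in PBS pH 7.4, 2% DMSO. Signals were normalized between Acetyl-MSTI and MSTI.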
Assay [6] relates to Nanoluciferase (engineered Oplophorus gracilirostris luciferase). Put plainly: Primary Nanoluciferase (NLuc) qHTS assay for identification of artifact compounds. (AID 1845222).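 Also: series mostly up to about 54 µM; 0% = DMSO and -100% = no enzyme.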 In outline: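 Compounds are pinned into diluted (1:55) conditioned medium of NLuc-expressing S16 cells and held 15 min at room temperature protected from light. Nano-Glo substrate follows, and luminescence is read 5 min later.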

Assay [7] is described as follows: Primary redox qHTS assay for identification of artifact compounds. (AID 1845223).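 Also: 0% = DMSO and 100% = reference compound.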 In outline:
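Redox-cycling detection via DTT (250 uM final) oxidation coupled to Amplex Red (25 uM)/HRP (250 mU/mL) in HBSS. 15 min preincubation plus 30 min after DTT, room temperature. Ex/Em 525/598 nm; 4-parameter Hill fit against DMSO and 10 uM DA3003.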

A short description of assay [8]: Quantitative High-Throughput drug screen in 47 multiple myeloma cell lines against the NCATS MIPE library collection: AMO1_DSMZ cell viability assay (AID 1918927; also: nearly all actives have a fitted effect of over 30% in size; also: potency is read from the fitted curve at half-maximal effect). In outline:
(§1)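 Relative luminescence from CellTiter-Glo served as the viability signal, referenced to DMSO-treated (100%) and cell-free medium (0%) controls. Treatment lasted 48 hours at 37C with 500 cells per well.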

Assay [9] in a line: Quantitative High-Throughput drug screen in 47 multiple myeloma cell lines against the NCATS MIPE library collection: ARD_JJKsccE7 cell viability assay (AID 1918929; also: potency is read from the fitted curve at half-maximal effect;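 as to viability: 100% = DMSO-only wells and 0% = media-only wells without cells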). An outline of the steps: as §1
The nature of assay [10]: Viability counterscreen for antagonist of constitutive androstane receptor (CAR) against the NCATS DSHEA and TCM libraries (AID 1794837).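 Also: compound exposure lasted 24 h before viability reading; 0% is about no effect.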 In outline:
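HepG2-CYP2B6-hCAR cells, 2,500/well, were exposed 24 hr at 37C to substances together with 48 uM CITCO (final). Viability was read as CellTiter-Fluor fluorescence (Ex/Em 405/540 nm) after 1 hr.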

Assay [11] can be described thus: Viability counterscreen for agonist of constitutive androstane receptor (CAR) against the NCATS DSHEA and TCM libraries (AID 1794838).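 Also: HepG2 cells with CYP2B6 reporter and hCAR plus 0.75 µM PK11195 antagonist; 0% is about no effect.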 An outline of the steps:
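HepG2-CYP2B6-hCAR cells (2,500/well) treated 24 h at 37C with compounds plus 0.75 uM PK11195; viability read by CellTiter-Fluor fluorescence, Ex/Em 405/540 nm.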

For assay [12], the target named is Nuclear receptor subfamily 1 group I member 3 (Homo sapiens) (UniProt Q14994). Put plainly: Primary qHTS for agonist of constitutive androstane receptor (CAR) against the NCATS DSHEA and TCM libraries (AID 1794839).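 Also: HepG2 cells expressing human CAR with a CYP2B6 reporter plus PK11195 antagonist; 0% is about no effect.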 In outline:
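HepG2-CYP2B6-hCAR cells, 2,500/well, attached 5 h, then dosed with 0.75 µM PK11195 (final) for 24 h at 37 °C. Luciferase luminescence read (ONE-Glo); CellTiter-Fluor viability (Ex/Em 405/540 nm) in same wells; CITCO positive control.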

Assay [13] in a line: HepG2 viability counterscreen (readout 2: ATP content) against the NCATS DSHEA and TCM libraries (AID 1794840). Also: 0% is about no effect. An outline of the steps:
(§2)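 HepG2 cells, 1,000/well, attached ~4 h, then exposed ~24 h at 37C to substances. Protease activity read by fluorescence of 25 uM GF-AFC (Ex/Em 380/510 nm) after 30 min; ATP then by CellTiter-Glo luminescence.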

A short description of assay [14]: HepG2 viability counterscreen (readout 1: protease activity) against the NCATS DSHEA and TCM libraries (AID 1794841).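 Also: cells exposed to compounds for about 24 h before the protease read; 0% is about no effect.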 An outline of the steps: as §2
Assay [15] addresses Metallo-beta-lactamase type 2 (Klebsiella pneumoniae) (UniProt C7C422). The experiment in a line: qHTS to identify inhibitors of the New Delhi Metallo-beta-lactamase (NDM): assay validation screen against the NCATS LOPAC Collection (AID 1794843).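 Also: nitrocefin turnover by NDM-1 measured as 485 nm absorbance at plateau; series mostly up to about 38 µM; % is scaled to controls: 0 for no effect and ±100 for the full control effect.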 An outline of the steps:
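Enzyme 2 nM final, 50 mM HEPES pH 7.0, 1 uM ZnSO4, 0.01% Tween20; cpds in DMSO, preincub w/ enzyme; + nitrocefin (50 uM stock); A485 at plateau; no-enzyme column as blank.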

Assay [16] can be described thus: Quantitative High-Throughput drug screen in 47 multiple myeloma cell lines against the NCATS MIPE library collection: FR4_PLB cell viability assay (AID 1918924; also: nearly all actives have a fitted effect of over 35% in size; also: potency is read from the fitted curve at half-maximal effect). In outline: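 Approved and investigational drugs from MIPE 4.0 were added by pin tool to 500 cells per well. After 48 hours at 37C, ATP-based CellTiter-Glo luminescence indicated remaining viability.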

The nature of assay [17]: Quantitative High-Throughput drug screen in 47 multiple myeloma cell lines against the NCATS MIPE library collection: Delta47_JCRB cell viability assay (AID 1918925; also: nearly all actives have a fitted effect of over 45% in size; also: potency is read from the fitted curve at half-maximal effect). An outline of the steps:
as §1

Assay [18] can be described thus: Quantitative High-Throughput drug screen in 47 multiple myeloma cell lines against the NCATS MIPE library collection: EJM_DSMZ cell viability assay (AID 1918926; also: nearly all actives have a fitted effect of over 30% in size; also: potency is read from the fitted curve at half-maximal effect). In outline:
as §1

Assay [19] is described as follows: Quantitative High-Throughput drug screen in 47 multiple myeloma cell lines against the NCATS MIPE library collection: ARP1_JJKsccF8 cell viability assay (AID 1918928; also: nearly all actives have a fitted effect of over 40% in size; also: potency is read from the fitted curve at half-maximal effect). In outline: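 500 cells/well; MIPE 4.0 library pinned in; 48 h, 37 °C, 5% CO2; CellTiter-Glo ATP luminescence. Controls: DMSO = 100% viability, medium only = 0%.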
Assay [20] is described as follows: NCATS anti-infectives library activity on the primary C. elegans qHTS viability assay (AID 1745855; calls by dose curve). In outline:
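Titration-based screen in worms: eggs hatched overnight in M9, L1 larvae fed TOP10 capsules in S medium with compound, incubated 21 °C for 7 days; fluorescent objects gated by size and intensity at days 0, 3 and 7.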

Metallo-beta-lactamase type 2 (Klebsiella pneumoniae), sequence (C7C422 whole entry, looked up): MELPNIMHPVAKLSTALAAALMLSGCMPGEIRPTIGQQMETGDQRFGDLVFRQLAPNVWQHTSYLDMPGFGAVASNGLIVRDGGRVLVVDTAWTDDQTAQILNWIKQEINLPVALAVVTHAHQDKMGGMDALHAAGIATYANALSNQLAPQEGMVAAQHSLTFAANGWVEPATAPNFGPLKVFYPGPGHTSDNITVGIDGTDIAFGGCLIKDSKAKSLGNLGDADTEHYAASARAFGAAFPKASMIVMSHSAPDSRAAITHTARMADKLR
Nuclear receptor subfamily 1 group I member 3 (Homo sapiens), sequence (Q14994 whole entry, looked up): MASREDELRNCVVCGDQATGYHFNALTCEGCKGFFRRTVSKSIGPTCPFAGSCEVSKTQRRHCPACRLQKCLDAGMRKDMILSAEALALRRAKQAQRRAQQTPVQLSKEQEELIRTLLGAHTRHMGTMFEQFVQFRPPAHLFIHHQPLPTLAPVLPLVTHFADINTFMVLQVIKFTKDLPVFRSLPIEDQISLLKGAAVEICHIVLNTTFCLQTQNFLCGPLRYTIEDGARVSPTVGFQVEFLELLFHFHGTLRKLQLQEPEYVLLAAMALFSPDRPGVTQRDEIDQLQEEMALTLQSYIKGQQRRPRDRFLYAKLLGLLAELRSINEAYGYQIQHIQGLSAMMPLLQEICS

In the case of `Cc1nc(Nc2ncc(C(=O)Nc3c(C)cccc3Cl)s2)cc(N2CCN(CCO)CC2)n1`, the activity in assay [1] was -52.6%. The outcome in assay [2], in assay [6] and in assay [7] was “inactive” throughout. The Potency entry in assay [3], in assay [4] and in assay [5] was “inactive” each time. The Potency is 2640 nM (active) in assay [8] and 2350 nM (active) in [9].
Regarding `Cc1cc(O)c2c(c1)C(=O)c1cc(O)cc(O)c1C2=O`, the outcome in assay [10], in assay [11], in [12], in [13], in [14] and in assay [15] was “inactive” each time. Moreover, the Potency result in [3], in [4], in assay [17], in assay [8] and in assay [9] was “inactive” in each case. The Potency in [16] was 418 nM (active).
For `COc1ccccc1N1CCN(CCN(C(=O)C2CCCCC2)c2ccccn2)CC1`, the outcome in assay [15] and in assay [6] was “inactive” each time. Moreover, the Potency result in assay [3], in assay [4], in assay [5], in assay [16], in assay [18] and in [19] was “inactive” in each case. Further, the Potency in [17] is 10500 nM (active); in [8], 2960 nM (active); in assay [9] it was 1180 nM (active).
As for `CC(C)c1ccc2c(c1)c(SC(C)(C)C)c(CC(C)(C)C(=O)O)n2Cc1ccc(Cl)cc1`, the activity in assay [1] is -5.81%. In assay [15], the outcome was “inactive”. Besides, the Potency result in [3], in assay [4] and in [8] was “inactive” throughout. In addition, in assay [17], the Potency is 26400 nM (active).
As to `CCN(CC)C(=S)SSC(=S)N(CC)CC`, the activity in assay [1] was -2.02%. Moreover, the Potency result in assay [3] and in assay [4] was “inactive” each time. Also, the Potency in assay [16] is 7.4 nM (active); in assay [17], 11.8 nM (active); in [18] it was 6.6 nM (active); in assay [8], 37.2 nM (active); in [19], 23.5 nM (active).
Regarding `C[C@H](Cn1cnc2c(N)ncnc21)OCP(=O)(O)O`, in [2], the outcome was “inactive”. Moreover, the Potency entry in assay [16], in [17], in assay [18], in assay [19] and in assay [9] was “inactive” throughout.
As for `COC(=O)N[C@H](C(=O)N[C@@H](Cc1ccccc1)[C@@H](O)CN(Cc1ccc(-c2ccccn2)cc1)NC(=O)[C@@H](NC(=O)OC)C(C)(C)C)C(C)(C)C`, the outcome in assay [2] was “inactive”. Besides, the Potency entry in [3], in assay [4], in assay [16], in [17], in assay [18] and in assay [9] was “inactive” throughout. For the same compound, in assay [19], the Potency is 16600 nM (active).
With `N=C(N)c1ccc2cc(OC(=O)c3ccc(N=C(N)N)cc3)ccc2c1`, the outcome in [2] is “inactive”. Moreover, the Potency entry in assay [20], in assay [3], in assay [4], in [8] and in assay [9] was “inactive” in each case. In addition, in [18], the Potency was 18700 nM (active).
With `N=C(N=C(N)N)N1CCOCC1`, the outcome in [2] is “inactive”. Moreover, the Potency result in assay [20], in [16], in assay [17], in assay [18], in assay [8] and in assay [19] was “inactive” throughout. The Potency entry in assay [9] is “inactive”.
With `CCOC(=O)C1=C[C@@H](OC(CC)CC)[C@H](NC(C)=O)[C@@H](N)C1`, the outcome in [2] was “inactive”. For the same compound, the Potency entry in [20], in assay [3], in assay [4], in [16], in [17] and in assay [18] was “inactive” each time. In addition, the Potency entry in assay [8], in assay [19] and in assay [9] was “inactive” throughout.
